Test results from PMC11006913.

Tests used:
Experiment in all cases: PBM; 200 nM protein, PBS
Details in all cases: dsDNA, one strand shown
[1] = molecular target: ALX4 (Homo sapiens, UniProt Q9H161 200-286)
[2] = molecular target: ALX4 (Homo sapiens, UniProt Q9H161 200-286, Q225E)
[3] = molecular target: HOXB6 (Homo sapiens, UniProt P17509 132-218, K202E)
[4] = molecular target: HOXB6 (Homo sapiens, UniProt P17509 132-218)
Sequence of HOXB6 (Homo sapiens, UniProt P17509 132-218) (P17509 132-218): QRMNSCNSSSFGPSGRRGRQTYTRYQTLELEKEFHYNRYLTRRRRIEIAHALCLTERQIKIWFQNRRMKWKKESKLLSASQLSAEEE

Sequence of ALX4 (Homo sapiens, UniProt Q9H161 200-286, Q225E) (Q9H161 200-286 Q225E): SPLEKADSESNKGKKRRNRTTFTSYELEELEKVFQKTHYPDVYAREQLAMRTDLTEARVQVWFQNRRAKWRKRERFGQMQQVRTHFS
Sequence of ALX4 (Homo sapiens, UniProt Q9H161 200-286) (Q9H161 200-286): as the sequence (Q9H161 200-286 Q225E) above, with E26Q counted along it
Sequence of HOXB6 (Homo sapiens, UniProt P17509 132-218, K202E) (P17509 132-218 K202E): as the sequence (P17509 132-218) above, with K71E counted along it

Row | Sequence | binding signal [1] | binding signal [2] | binding signal [3] | binding signal [4]
1 | CCATCGGA | 8.15 upbm affinity estimate (log intensity, higher = more binding, comparable within an allelic series) | 8.29 upbm affinity estimate (log intensity, higher = more binding, comparable within an allelic series) | – | –
2 | TAAATTTA | 12.2 upbm affinity estimate (log intensity, higher = more binding, comparable within an allelic series) | 11 upbm affinity estimate (log intensity, higher = more binding, comparable within an allelic series) | – | –
3 | CGTAATCA | 11.9 upbm affinity estimate (log intensity, higher = more binding, comparable within an allelic series) | 10.6 upbm affinity estimate (log intensity, higher = more binding, comparable within an allelic series) | – | –
4 | AAGCCGGC | 7.99 upbm affinity estimate (log intensity, higher = more binding, comparable within an allelic series) | 8.26 upbm affinity estimate (log intensity, higher = more binding, comparable within an allelic series) | – | –
5 | TATTTTGA | 9.82 upbm affinity estimate (log intensity, higher = more binding, comparable within an allelic series) | 9.39 upbm affinity estimate (log intensity, higher = more binding, comparable within an allelic series) | – | –
6 | GAGGGAGC | 8.04 upbm affinity estimate (log intensity, higher = more binding, comparable within an allelic series) | 8.01 upbm affinity estimate (log intensity, higher = more binding, comparable within an allelic series) | – | –
7 | AACTTACA | 9.85 upbm affinity estimate (log intensity, higher = more binding, comparable within an allelic series) | 9.42 upbm affinity estimate (log intensity, higher = more binding, comparable within an allelic series) | – | –
8 | CATCAATC | 10.6 upbm affinity estimate (log intensity, higher = more binding, comparable within an allelic series) | – | 9.69 upbm affinity estimate (log intensity, higher = more binding, comparable within an allelic series) | 10.5 upbm affinity estimate (log intensity, higher = more binding, comparable within an allelic series)
9 | CTCGGGTC | 8.18 upbm affinity estimate (log intensity, higher = more binding, comparable within an allelic series) | 8.25 upbm affinity estimate (log intensity, higher = more binding, comparable within an allelic series) | – | –
10 | CTGTCCAC | 7.93 upbm affinity estimate (log intensity, higher = more binding, comparable within an allelic series) | 8.3 upbm affinity estimate (log intensity, higher = more binding, comparable within an allelic series) | – | –
11 | ATTGGTGA | 10.4 upbm affinity estimate (log intensity, higher = more binding, comparable within an allelic series) | 9.78 upbm affinity estimate (log intensity, higher = more binding, comparable within an allelic series) | – | –
12 | CGGCCGAC | 7.76 upbm affinity estimate (log intensity, higher = more binding, comparable within an allelic series) | 8.04 upbm affinity estimate (log intensity, higher = more binding, comparable within an allelic series) | – | –
13 | AGCCGTGC | 7.92 upbm affinity estimate (log intensity, higher = more binding, comparable within an allelic series) | 8.07 upbm affinity estimate (log intensity, higher = more binding, comparable within an allelic series) | – | –
14 | CGATATAA | 10.2 upbm affinity estimate (log intensity, higher = more binding, comparable within an allelic series) | 9.67 upbm affinity estimate (log intensity, higher = more binding, comparable within an allelic series) | – | –
15 | ATAATACA | 11.1 upbm affinity estimate (log intensity, higher = more binding, comparable within an allelic series) | 10.4 upbm affinity estimate (log intensity, higher = more binding, comparable within an allelic series) | – | –
16 | GAGAGGCA | 8.02 upbm affinity estimate (log intensity, higher = more binding, comparable within an allelic series) | 8.16 upbm affinity estimate (log intensity, higher = more binding, comparable within an allelic series) | – | –
17 | AGAGCCTC | 7.96 upbm affinity estimate (log intensity, higher = more binding, comparable within an allelic series) | 7.95 upbm affinity estimate (log intensity, higher = more binding, comparable within an allelic series) | – | –
18 | CGACGCAG | 7.86 upbm affinity estimate (log intensity, higher = more binding, comparable within an allelic series) | 7.87 upbm affinity estimate (log intensity, higher = more binding, comparable within an allelic series) | – | –
19 | CCGTAGCC | 8.11 upbm affinity estimate (log intensity, higher = more binding, comparable within an allelic series) | 8.21 upbm affinity estimate (log intensity, higher = more binding, comparable within an allelic series) | – | –
20 | CATGGGGG | 7.84 upbm affinity estimate (log intensity, higher = more binding, comparable within an allelic series) | 7.96 upbm affinity estimate (log intensity, higher = more binding, comparable within an allelic series) | – | –

Row | Sequence | binding signal [1] | binding signal [2] | binding signal [3] | binding signal [4]
21 | GCAGCTCC | 8.25 upbm affinity estimate (log intensity, higher = more binding, comparable within an allelic series) | 8.26 upbm affinity estimate (log intensity, higher = more binding, comparable within an allelic series) | – | –
22 | CCTAGGAC | 7.82 upbm affinity estimate (log intensity, higher = more binding, comparable within an allelic series) | 8.1 upbm affinity estimate (log intensity, higher = more binding, comparable within an allelic series) | – | –
23 | CGCCTTGA | 8.09 upbm affinity estimate (log intensity, higher = more binding, comparable within an allelic series) | 8.15 upbm affinity estimate (log intensity, higher = more binding, comparable within an allelic series) | – | –
24 | CGTGCTCC | 8.3 upbm affinity estimate (log intensity, higher = more binding, comparable within an allelic series) | 8.41 upbm affinity estimate (log intensity, higher = more binding, comparable within an allelic series) | – | –
25 | ATAACCAA | 10.1 upbm affinity estimate (log intensity, higher = more binding, comparable within an allelic series) | 9.6 upbm affinity estimate (log intensity, higher = more binding, comparable within an allelic series) | – | –
26 | CCCCTCTC | 8.15 upbm affinity estimate (log intensity, higher = more binding, comparable within an allelic series) | 8.2 upbm affinity estimate (log intensity, higher = more binding, comparable within an allelic series) | – | –
27 | CGGCGGGC | 8.42 upbm affinity estimate (log intensity, higher = more binding, comparable within an allelic series) | 8.3 upbm affinity estimate (log intensity, higher = more binding, comparable within an allelic series) | – | –
28 | CCATTATC | 11.3 upbm affinity estimate (log intensity, higher = more binding, comparable within an allelic series) | 10.2 upbm affinity estimate (log intensity, higher = more binding, comparable within an allelic series) | – | –
29 | AACGACAT | 9.98 upbm affinity estimate (log intensity, higher = more binding, comparable within an allelic series) | 9.4 upbm affinity estimate (log intensity, higher = more binding, comparable within an allelic series) | – | –
30 | AATTTTGA | 11.1 upbm affinity estimate (log intensity, higher = more binding, comparable within an allelic series) | 10.2 upbm affinity estimate (log intensity, higher = more binding, comparable within an allelic series) | – | –
31 | CCCGACAG | 8.07 upbm affinity estimate (log intensity, higher = more binding, comparable within an allelic series) | 8.17 upbm affinity estimate (log intensity, higher = more binding, comparable within an allelic series) | – | –
32 | CCTCAGGC | 8.2 upbm affinity estimate (log intensity, higher = more binding, comparable within an allelic series) | 8.19 upbm affinity estimate (log intensity, higher = more binding, comparable within an allelic series) | – | –
33 | ATGATAAA | 10.4 upbm affinity estimate (log intensity, higher = more binding, comparable within an allelic series) | 9.81 upbm affinity estimate (log intensity, higher = more binding, comparable within an allelic series) | – | –
34 | ATTACGAA | 11.4 upbm affinity estimate (log intensity, higher = more binding, comparable within an allelic series) | 10.3 upbm affinity estimate (log intensity, higher = more binding, comparable within an allelic series) | – | –
35 | GGAAGCCA | 8.23 upbm affinity estimate (log intensity, higher = more binding, comparable within an allelic series) | 8.17 upbm affinity estimate (log intensity, higher = more binding, comparable within an allelic series) | – | –
36 | CCCTTCCA | 8.25 upbm affinity estimate (log intensity, higher = more binding, comparable within an allelic series) | 8.35 upbm affinity estimate (log intensity, higher = more binding, comparable within an allelic series) | – | –
37 | ACAGCTCT | 8.24 upbm affinity estimate (log intensity, higher = more binding, comparable within an allelic series) | 8.19 upbm affinity estimate (log intensity, higher = more binding, comparable within an allelic series) | – | –
38 | GTAAAATA | 10.2 upbm affinity estimate (log intensity, higher = more binding, comparable within an allelic series) | 9.6 upbm affinity estimate (log intensity, higher = more binding, comparable within an allelic series) | – | –
39 | ACGCGGGA | 8.23 upbm affinity estimate (log intensity, higher = more binding, comparable within an allelic series) | 8.27 upbm affinity estimate (log intensity, higher = more binding, comparable within an allelic series) | – | –
